D2 PAM-1 = positively modulates the human D2 dopamine receptor allosterically; P14416; HEK293 T-REx D2, calcium flux, EC20 dopamine potentiation; potentiation, % at 10 µM; 340,000 tested, 0.34% active;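 active = potentiation over 3 SD above the plate norm, cut at about 30% in these data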; also: 0% is about no effect
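Cells plated with tetracycline inducer and held overnight at 30 C; calcium dye loaded 30–90 min at room temperature; baseline taken, compound added and read 180 s; EC20 dopamine then added and read 180 s.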
D2 PAM-2 = potentiates the human D2 dopamine receptor allosterically. DiscoveRx D2 beta-arrestin cells, luminescence, 90 min; 100% = 57 uM dopamine signal. P14416. 360,000 tested, 0.23% active. potentiation, % (test concentration not listed); in the data active = potentiation above about 50%; inconclusive = mostly about 30% to 49%
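D2 cells co-treated with compound plus 50 nM dopamine (EC20) for 90 min at 37 deg C to detect potentiation. Beta-arrestin recruitment was read as enzyme-fragment luminescence after 1 h at ambient temperature. Full response was set by 57 uM dopamine.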
D2 ag-1 = activates the human D2 dopamine receptor. HEK293 T-REx D2 cells, calcium flux agonist mode. activation, % at 2 µM. 340,000 tested, 0.53% active;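 active = activation over 3 SD above normal in the single-dose calcium agonist read, cut at about 30% in these data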; also: 0% is about no effect
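In this primary screen, compounds producing a positive calcium signal within 180 s of addition to tetracycline-induced, force-coupled HEK293 Trex D2 cells are flagged; cells are dye-loaded with a no-wash calcium kit beforehand.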
D2 ag-2 = agonists of human D2 dopamine receptor (beta-arrestin). DiscoveRx PathHunter D2 beta-arrestin, luminescence, 90 min; 100% = 57 uM dopamine signal. activation, % (concentration not given with the values). 360,000 tested, 0.084% active. AID 624465; in the data active = activation above about 40%; inconclusive = between about 15% and that limit
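DiscoveRx PathHunter D2 beta-arrestin cells (2,100/well) attached overnight, then compound-stimulated 90 min at 37 C in HBSS/10 mM HEPES/0.1% Tween-20 buffer; beta-galactosidase complementation read by luminescence after 1 h at ambient temperature. Dopamine 57 uM final (EC100) as control.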
D2 antagonist = antagonizes the human D2 dopamine receptor; P14416; HEK293 TREx D2 cells, calcium flux, dopamine EC80; inhibition, % at 10 µM; 340,000 tested, 2% active; AID 485344; in the data active = inhibition above about 30%; inactive = below that, where a call was filed; also: 0% is about no effect
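Antagonism is scored as inhibition of an EC80 dopamine-evoked calcium signal in a force-coupled, tetracycline-inducible HEK293 T-REx D2 line, with compound present 180 s before agonist.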
D3 ag = D3 receptor agonism confirmed, beta-arrestin readout. shares compounds with D2 ag-1. DiscoveRx D3 beta-arrestin cells, luminescence, 90 min. Potency, µM (titrated, usually from 76.9 µM), for the others: at the top dose activation, actives largely listed as activators. 2,300 tested, 4% active. AID 720506;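 also: potency is read from the fitted curve at half-maximal effect; 100% = dopamine control response; nearly all actives have a fitted effect of over 70% in size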
Target sequence (P35462 whole entry, looked up): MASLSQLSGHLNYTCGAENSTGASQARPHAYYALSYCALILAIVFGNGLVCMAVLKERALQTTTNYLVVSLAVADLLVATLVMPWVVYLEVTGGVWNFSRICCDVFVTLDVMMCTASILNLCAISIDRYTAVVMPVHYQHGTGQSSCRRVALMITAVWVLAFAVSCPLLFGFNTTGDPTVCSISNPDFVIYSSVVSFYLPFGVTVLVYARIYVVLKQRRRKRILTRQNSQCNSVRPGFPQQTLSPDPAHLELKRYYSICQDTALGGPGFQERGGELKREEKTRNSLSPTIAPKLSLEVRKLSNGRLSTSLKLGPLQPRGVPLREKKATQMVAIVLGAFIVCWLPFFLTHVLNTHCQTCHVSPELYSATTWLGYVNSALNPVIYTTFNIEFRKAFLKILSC
D2 ag-3 = counter-screen for D3 agonists: human D2 dopamine receptor agonism; shares compounds with D2 ag-1; DiscoveRx PathHunter D2 beta-arrestin, luminescence, 90 min; response scale: percent relative to full dopamine signal; Potency, µM (top dose mostly 76.9 µM), for the others: at the top dose activation, most hits filed as activators; 2,300 tested, 5.9% active; AID 720507; also: potency is read from the fitted curve at half-maximal effect; % of control where 0% means no effect; nearly all actives have a fitted effect of over 70% in size
* marks the source's active call; other numbers are inactive results; ? = inconclusive; . = no result given; ! = not active in a repeat. Shown are actives, neighbours in structure and some others; about 2.4% of the full set was active somewhere. Unless noted, calls follow the shape of the dose curve; as a rule, active = well fitted activation curve with a large enough effect; inconclusive = small, poorly fitted or top-dose-only effect; inactive = flat fitted curve, though single readings scatter.

SMILES	D2 PAM-1	D2 PAM-2	D2 ag-1	D2 ag-2	D2 antagonist	D3 ag	D2 ag-3
OC(CN1CC=C(c2ccccc2)CC1)c1ccccc1 (centres undefined)	-31.2	-10.8	76.6*	2.7	74.6*	?	?
Cc1oc2cc3oc(=O)c(CCC(=O)N4CCCCC4)c(C)c3cc2c1C	8.3	.	.	.	.	.	.
CCCCc1ccc2[nH]cc(CCN)c2c1	-19.9	-13.1	43.7*	14.8	14.2	-3.2%	?
Cc1ccc(CN2CCN(Cc3ccccc3F)CC2)cc1	-15.4	-21.5	-1.3	-4.2	38.9*	.	.
COc1ccc(C(=O)C(Cc2ccccc2)N(C)C)cc1 (centres undefined)	-3.3	-20.9	1.0	-2.5	1.5	.	.
c1cc(CNCCc2ccc3c(c2)OCO3)ccn1	8.2	-31.7	-1.1	4.1	-20.0	?	2.7%
COc1cc2c3c(c1OC)-c1cc(O)ccc1CC3NCC2 (centres undefined)	-10.2	-12.7	20.5	8.7	0.0	-3.7%	15.8%
CCCCOCCCn1c(N)c(C(=O)OC(C)COC)c2nc3ccccc3nc21 (centres undefined)	-2.3	-28.7	-2.2	-8.1	-13.1	.	.
O=c1[nH]c2ccccc2n1C1CCN(C(c2ccccc2OC(F)(F)F)c2nnnn2-c2ccc3c(c2)OCCO3)CC1 (centres undefined)	.	61.2*	.	10.0	.	.	.
Clc1ccccc1CN1CCN(c2ccccc2)CC1	-26.1	6.8	67.8*	?	68.2*	0.5%	?
CC(=O)NCCc1c[nH]c2ccccc12	-3.2	-18.4	0.6	-4.4	8.8	.	.
C1=C(c2ccccc2)CCNC1	-29.5	-8.8	40.0*	-1.7	42.9*	-8.8%	0.8%
O=C(CN1C(=O)CN=C(c2ccccc2)c2ccccc21)Nc1cccc(C(F)(F)F)c1	.	.	0.9	.	.	.	.
COc1c2c(cc3c1OCO3)CCN(C)C2	-13.1	6.6	68.5*	-4.6	74.8*	?	?
C[n+]1c(-c2ccccc2)c2cc(N)ccc2c2ccc(N)cc21	-6.3	24.9	5.4	7.3	-11.2	.	.
COc1cccc(-n2c(/C=C/c3cccc(C)c3)nc3ccccc3c2=O)c1	-3.4	.	0.8	.	.	.	.
COc1ccc(OC)c(CCNCc2c(C(=O)O)c(C)n(Cc3ccc(F)cc3Cl)c2C)c1	-3.1	.	0.2	.	.	.	.
CCCCn1nnnc1C(C1CC1)N1CCC(n2c(=O)[nH]c3ccccc32)CC1 (centres undefined)	.	2.5	.	11.7	.	.	.
O=C(CCN1C(=O)COc2ccccc21)N1CCC2(CC1)OCCO2	-18.6	0.4	55.8*	1.4	-0.2	-7.7%	-4.3%
C=CCN1CCc2cccc3c2[C@H]1Cc1ccc(O)c(O)c1-3	-19.7	113.5*	87.6*	219.0*	88.8*	0.02µM*	0.0447µM*
CCc1ccccc1NC(=O)c1cccn(Cc2ccccc2F)c1=O	-1.3	.	1.0	.	.	.	.
Cc1[nH]c2c(Cl)cccc2c1CCN	-32.4	-32.2	23.7	5.2	40.6*	2.9%	8.2%
O=C1CC(c2ccc(C(F)(F)F)cc2)c2c(c3ccccc3oc2=O)O1 (centres undefined)	-2.0	.	0.2	.	.	.	.
O=c1[nH]c2ccccc2n1CCCN1CCC(n2c(=O)[nH]c3cc(Cl)ccc32)CC1	.	.	.	.	97.4*	.	.
COC(=O)C1=C(c2ccc(C(C)=O)cc2)C[C@@H]2CC[C@H]1N2C(=O)NC(C)C	-5.9	-3.1	-0.1	1.1	52.2*	.	.
SMILES	D2 PAM-1	D2 PAM-2	D2 ag-1	D2 ag-2	D2 antagonist	D3 ag	D2 ag-3
Clc1ccc2c(c1)C(c1ccccc1Cl)=NCc1nnc(N3CCN(CCSc4ccccc4)CC3)n1-2	-6.4	-3.7	0.3	-5.2	-6.7	.	.
O=C(Nc1ccc2c(c1)OCCO2)c1cccn(Cc2cccc([N+](=O)[O-])c2)c1=O	-6.9	.	6.7	.	.	.	.
O=c1c2ccccc2nc(/C=C/c2cccc3ccccc23)n1-c1ccccc1Cl	-3.4	.	.	.	.	.	.
OC(CNCCc1c[nH]c2ccccc12)c1ccccc1 (centres undefined)	-0.6	-13.7	12.4	-4.1	54.0*	-3.5%	5.3%
COc1ccc(CNCCc2c[nH]c3ccccc23)c(OC)c1C	-15.5	-11.9	7.3	-2.3	33.1*	-5.9%	5.1%
O=[N+]([O-])c1ccc(N2CCCCC2)c2ncccc12	15.7	-7.9	-0.2	-1.6	-25.9	.	.
OC(COCc1ccc(Cl)cc1)CN1CC=C(c2ccccc2)CC1 (centres undefined)	16.8	70.9*!	-0.2	83.0*	84.7*	50.1µM*	44.7µM*
CNCCc1c[nH]c2ccccc12	-6.8	-19.8	11.3	4.5	16.2	.	.
CCCCOc1ccc(CCN)cc1Cl	3.1	-20.3	2.9	-5.7	41.8*	.	.
Cc1ccc(S(=O)(=O)N2CCCCC2)cc1NC(=O)CN1CC=C(c2ccccc2)CC1	-6.2	-10.7	0.2	-4.5	4.4	.	.
Clc1ccccc1CN1CCN(c2ccccc2Cl)CC1	-24.9	-19.2	15.3	2.6	-25.0	.	.
O=C(Nc1ccc(F)c([N+](=O)[O-])c1)c1cccn(Cc2ccccc2)c1=O	10.0	.	1.3	.	.	.	.
Fc1ccccc1CNCCc1c[nH]c2ccccc12	-21.0	-18.9	16.1	-0.6	25.7	-23.1%	0.0%
Clc1ccc2c(c1)C(c1ccccc1Cl)=NCc1nnc(N3CCN(CCOc4ccccc4)CC3)n1-2	-35.4	-18.5	57.7*	3.3	64.9*	?	20.2%
CCN(CC)CCCC(C)N=C(c1ccccc1)c1c(O)n(C)c(=O)n(C)c1=O (centres undefined)	-17.0	-13.2	38.3*	8.9	68.9*	26.0%	20.9%
O=C(Nc1ccc(Br)cc1C(=O)c1ccccc1Cl)c1ccc(Br)cc1	3.3	.	-0.8	.	.	.	.
COc1cc2c(cc1OC)-c1c3c(cc4c1[C@@H](C2)N(C)CC4)OCO3	-10.9	-26.4	0.0	4.5	4.3	.	.
O=C(COc1cccc(Cl)c1)N1CCN(CCc2ccncc2)CC1	-5.9	.	-0.8	.	.	.	.
Cc1cc2c(C(F)(F)F)cc(=O)oc2c2c1NCCC2	4.8	2.8	19.9	0.5	-17.6	.	.
O=S1(=O)N(Cc2ccccc2Cl)CCCN1Cc1ccccc1Cl	5.8	.	0.4	.	.	.	.
CC(C(N)=O)N1CC(c2ccccc2)CC1=O (centres undefined)	-18.8	-11.7	45.1*	1.2	0.4	-0.4%	-1.8%
Cc1ccc(S(=O)(=O)N(C)C)cc1NC(=O)C(C)[N+]12CCN(CC1)CC2 (centres undefined)	-6.2	5.4	-7.2	-3.8	31.7*	.	.
O=[N+]([O-])c1ccc(NCc2ccc(Cl)cc2)c2ccncc12	-2.5	-1.2	-0.4	5.2	12.0	.	.
CN1CCN(Cc2nc3ccccc3n2C)CC1	3.2	3.7	2.2	-2.7	-2.8	.	.
Clc1ccccc1CN1CCN(c2cccc3[nH]ccc23)CC1	.	-6.1	.	5.0	.	-8.2%	1.5%
CCCCc1nn2c(=O)cc(COC(=O)Cc3ccccc3)nc2s1	0.8	.	2.2	.	.	.	.

Bioassay records (PubChem)
